An excerpt weighted towards active compounds, which were near 19% of everything screened.
TGFb SMAD3 inh – qHTS for Inhibitors of TGF-b | 410,000 tested, 1.2% active | Potency, µM (doses to about 46.1 µM), usual class: inhibitors | AID 588855, 2011 | HepG2 CAGA-GFP TGF-b/SMAD3 reporter, GFP fluorescence, 18 h; TGF-beta stimulated, 500 pg/mL final; also: nearly all actives have a fitted effect of over 65% in size
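Using HEPG2 CAGA-GFP reporter cells at 1000 cells/well, we pinned test compounds, stimulated with recombinant TGF-beta (500 pg/mL final) and measured total well GFP after 18 h.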
HepG2 viability – qHTS for Inhibitors of TGF-b: Cytotox Counterscreen. HepG2 CAGA-GFP viability, ATP luminescence, 18 h. 410,000 tested, 0.76% active. Potency, µM (top dose mostly 46.1 µM), most hits filed as cytotoxic
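CellTiter-Glo luminescence gave cytotoxicity after 18 hours at 37 degrees C. The cells were HepG2 CAGA-GFP in 1% FBS DMEM, stimulated with 500 pg/mL TGF-beta after compound addition. %Activity was normalised to no-cell wells (complete cell-killing) and DMSO (no toxicity), and curves were fitted and classified.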
IL1B secr inh – qHTS for Inhibitors of Inflammasome Signaling: IL-1-beta AlphaLISA Primary Screen; activity change, % at 57.5 µM; 360,000 tested, 4.7% active; AID 743279, 2014; THP-1 LPS/ATP IL-1B secretion, AlphaLISA, 16 h; hits give low values; in the data active = activity change below about -50%; inconclusive = mostly about -30% to -49%
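THP-1 cells pretreated 1 hr with compounds (up to 57.5 uM final), then stimulated with LPS (250 ng/mL final) plus ATP (1.25 mM final); secreted IL-1B measured by AlphaLISA after 16 hr, decreased signal indicating inhibition.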
TDP1 block – qHTS Assay for Inhibitors of Tyrosyl-DNA Phosphodiesterase (TDP1). 350,000 tested, 0.28% active. Tyrosyl-DNA phosphodiesterase 1 (Homo sapiens), Q9NUW8. Potency, µM (top dose mostly 130 µM), usual class: inhibitors. recombinant TDP1, AlphaScreen DNA substrate cleavage; also: nearly all actives have a fitted effect of over 40% in size
Target sequence (Q9NUW8 whole entry, looked up): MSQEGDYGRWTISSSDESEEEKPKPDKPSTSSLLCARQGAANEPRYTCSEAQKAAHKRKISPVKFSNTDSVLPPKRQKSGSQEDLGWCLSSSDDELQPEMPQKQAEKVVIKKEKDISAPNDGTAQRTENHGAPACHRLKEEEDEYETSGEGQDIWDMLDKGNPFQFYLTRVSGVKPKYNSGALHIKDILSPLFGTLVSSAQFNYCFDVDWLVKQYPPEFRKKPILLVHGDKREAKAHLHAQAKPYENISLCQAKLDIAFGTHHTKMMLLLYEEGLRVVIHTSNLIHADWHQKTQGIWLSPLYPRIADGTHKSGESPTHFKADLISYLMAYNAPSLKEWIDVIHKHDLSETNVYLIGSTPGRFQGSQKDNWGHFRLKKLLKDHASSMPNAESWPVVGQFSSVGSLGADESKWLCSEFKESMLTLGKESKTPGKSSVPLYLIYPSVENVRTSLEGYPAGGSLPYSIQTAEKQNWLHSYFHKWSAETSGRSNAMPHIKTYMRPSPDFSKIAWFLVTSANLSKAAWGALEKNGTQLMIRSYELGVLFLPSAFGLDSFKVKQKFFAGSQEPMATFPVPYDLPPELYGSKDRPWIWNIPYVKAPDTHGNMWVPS
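Steps: enzyme plus compound, 15 min RT; add biotin/phosphotyrosine-FITC oligonucleotide (15 nM final), react 5 min; add donor/acceptor beads (10 ug/ml final), 10 min; read AlphaScreen. Tdp1 at 1 nM final.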
TDP1 cell noCPT – qHTS for Inhibitors of human tyrosyl-DNA phosphodiesterase 1 (TDP1): qHTS in cells in absence of CPT | DT40 Tdp1-/- hTDP1 cells, no CPT, ATP luminescence, 48 h | Potency, µM (highest dose often 46.2 µM), usual class: inhibitors | 420,000 tested, 15% active | AID 686978, 2013; also: nearly all actives have a fitted effect of over 55% in size
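No-CPT arm: Tdp1-/-;hTDP1 DT40 cells (400/well) plus compounds, incubated ≥48 hr at 37 °C. Readout CellTiter-Glo luminescence.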
DT40 TDP1 CPT – qHTS for Inhibitors of human tyrosyl-DNA phosphodiesterase 1 (TDP1): qHTS in cells in presence of CPT | chicken DT40 Tdp1-/-;hTDP1 cells + 20 nM CPT, ATP luminescence, 48 h | Potency, µM (top dose mostly 46.2 µM), most hits filed as inhibitors | 420,000 tested, 12% active; also: nearly all actives have a fitted effect of over 55% in size
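Chicken DT40 Tdp1-/- cells complemented with human TDP1, 400 cells/well, exposed to compounds plus 20 nM camptothecin for at least 48 h at 37 C; viability read as ATP content by CellTiter-Glo luminescence.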
Numbers stand for hits; – = inactive; ? = inconclusive; · = no result given; [ ] = remark or other dose. Unless noted, calls follow the shape of the dose curve; as a rule, active = well fitted curve in the direction sought with a large enough effect; inconclusive = small, poorly fitted or top-dose-only effect, or another doubt; inactive = no such curve, though single readings can be large; an effect the other way counts as inactive or inconclusive.

SMILES | TGFb SMAD3 inh | HepG2 viability | IL1B secr inh | TDP1 block | TDP1 cell noCPT | DT40 TDP1 CPT
N#Cc1cccc(-c2ccc3ncnc(NC4CCNCC4)c3c2)c1 | · | · | · | · | – | –
CC(C)(C)NC(=S)NNC(=O)c1ccccc1Cl | – | – | – | – | 10µM | 15µM
COc1c(C)cc(Br)cc1C(=O)Nc1ccc(C)cc1[N+](=O)[O-] | – | – | – | – | 13µM | ?
O=C(/C=C1\C(=O)Nc2ccccc21)/C=C1\C(=O)Nc2ccccc21 | ? | – | – | – | 1.8µM | 1.5µM
Cc1ccc(OCC(=O)N2CCN(c3nnc(-c4ccc(C)cc4)c4ccccc34)CC2)cc1 | ? | – | -87 | – | 23µM | 16µM
Cc1cc(C(=O)CN2C(=O)C(=O)N(Cc3ccco3)C2=O)c(C)n1CCc1ccccc1 | ? | – | – | – | 18µM | 23µM
O=[N+]([O-])c1c(NCCCO)cc(SCc2ccco2)c2nonc12 | 11µM | – | -97 | – | 21µM | 15µM
COc1cc(NC(=O)C(NS(=O)(=O)c2ccc3c(c2)CCCC(=O)N3)C(C)C)cc(OC)c1 (stereo not drawn) | – | – | · | – | – | –
CNC(=O)c1ccccc1NC(=O)c1cccc(S(=O)(=O)N2CCC(C)CC2)c1 | ? | – | – | – | 16µM | 21µM
COc1ccc2cc(C#CC3=CC(=O)C[C@H](c4ccc(F)cc4)C3)ccc2c1 | – | – | -75.8 | · | ? | ?
COc1ccc(/C=N/Nc2cc(N3CCOCC3)ncn2)c(OC)c1 | – | – | – | · | – | –
Cc1noc(C)c1-c1cc(N2CCN(C)CC2)ncn1 | · | · | · | · | – | –
Cc1ccc(C)c(CN2C(=O)c3ccccc3S(=O)c3ccc(C(=O)NCCC4=CCCCC4)cc32)c1 (stereo not drawn) | – | – | · | – | 16µM | 15µM
COc1ccc(CNC(=O)C[C@H]2C(=O)N(Cc3ccc(OC)cc3)C[C@@H]2Cc2ccccc2)cc1 | ? | – | – | · | 8.9µM | 21µM
CCN(CC)CCNc1ncnc2c1sc1nc(N3CCOCC3)c3c(c12)CCCC3 | – | – | ? | · | ? | ?
O=C(Nc1ccccc1)Nc1ccc(Cl)nc1Cl | ? | – | -79 | · | ? | ?
Cc1nn(-c2ccccc2)c2c1N(CCCC(=O)NC(C)c1ccccc1)C(=O)CS2 (stereo not drawn) | ? | – | · | – | ? | 15µM
COc1ccc(C2(C)C(C#N)C(=O)NC(=O)C2C#N)cc1 (stereo not drawn) | – | – | – | · | 2.3µM | –
CCN(C(=O)NCc1noc2ccccc12)c1cc(C)ccc1C | – | – | · | – | ? | ?
CCOc1ccc2c(c1)NC(c1cccs1)=NC(c1ccc(F)cc1)=N2 | ? | – | · | – | ? | 23µM
O=c1cc(CN2CCN(c3ccccc3)CC2)nc2scc(-c3ccccc3)n12 | – | – | – | – | 23µM | ?
CCN(CC)C(=O)COc1ccc(Br)cc1Cl | ? | – | – | – | – | –
CC(CCC(=O)O)C1CC[C@H]2C3CCC4CC(=O)CCC4(C)[C@H]3CC(=O)C12C (stereo partly drawn) | – | – | – | · | – | –
Cc1ccc2[nH]c(=O)c(CN(CCO)Cc3nnnn3CCc3ccccc3)cc2c1 | – | – | – | – | – | ?
CO[C@H]1C[C@H](O[C@H]2[C@H](C)[C@@H](O[C@@H]3O[C@H](C)C[C@H](N(C)C)[C@H]3O)[C@@H](C)C[C@]3(CO3)C(=O)[C@H](C)[C@@H](O)[C@@H](C)[C@@H](C)OC(=O)[C@@H]2C)O[C@@H](C)[C@@H]1O | · | · | · | · | – | –
SMILES | TGFb SMAD3 inh | HepG2 viability | IL1B secr inh | TDP1 block | TDP1 cell noCPT | DT40 TDP1 CPT
CN(C(=O)COC(=O)/C=C/c1ccc2ccccc2n1)C1CCS(=O)(=O)C1 (stereo not drawn) | ? | – | -105.8 | – | ? | ?
CCCCN(C(=O)CSc1nnc(-c2ccc(OC)cc2)n1CC)c1c(N)n(Cc2ccccc2)c(=O)[nH]c1=O | – | – | -60 | – | – | –
COc1ccc(F)cc1-c1cc(C(=O)NCc2ccccc2)[nH]n1 | – | – | -67 | · | ? | –
Cc1cc(-c2cccs2)c2c(n1)sc1c(=O)[nH]c(=O)[nH]c12 | – | – | – | – | ? | 16.4µM
CC(C)[C@H](NC(=O)c1ccccc1Cl)C(=O)Nc1nc(-c2ccccn2)cs1 | – | – | – | – | 5.8µM | 5.8µM
O=C(Nc1sc2c(c1C(=O)NCCO)CCCC2)c1ccco1 | – | – | -59 | · | – | –
CC(C(=O)NCc1ccc(Cl)cc1)n1ccc2cc(S(=O)(=O)N3CCCCCC3)ccc21 (stereo not drawn) | – | – | · | – | 18µM | ?
Cc1ccc(Cn2c(O)c(N=NC(=S)Nc3ccccc3F)c3ccccc32)cc1 | – | – | – | – | 5.8µM | 6.5µM
Cn1c(=O)c2cc(NC(=O)NCc3ccccc3)ccc2n1Cc1cccc(C(F)(F)F)c1 | – | – | – | · | ? | ?
COc1cc(OC)c(N(C)S(=O)(=O)c2cccc(C(=O)NC3=NCCS3)c2)cc1Cl | – | – | – | · | ? | 23µM
CCOC(=O)c1c(C)[nH]c(CCC(=O)NCc2ccc(F)cc2)c1C | – | – | · | – | ? | –
CC(=O)c1cccc(NC(=S)NCCc2ccc(F)cc2)c1 | – | – | – | – | ? | –
O=C(OCc1ccccc1Cl)c1ccc(-c2nnn(Cc3ccccc3Cl)n2)cc1 | – | – | · | – | · | ·
CC(NCc1ccc(OCC(N)=O)cc1)C12CC3CC(CC(C3)C1)C2 (stereo not drawn) | – | – | – | · | ? | –
O=C(C[N+]12CN3CN(CN(C3)C1)C2)c1ccc(O)c(O)c1 | – | – | · | · | ? | 10µM
Nc1c(NC=O)c(=O)n(Cc2ccccc2)c(=O)n1Cc1ccccc1 | – | – | – | · | – | –
CCC1CN(C)C2Cc3c([nH]c4ccccc34)C(=O)CC1C2C(=O)OC (stereo not drawn) | – | – | – | · | – | 23µM
COc1ccccc1NC(=O)CSc1nc(=O)n(CCN2CCOCC2)c2c1CCC2 | – | – | – | · | – | –
COc1ccc(NC(=O)CSc2nc3ccccc3nc2N2CCCC2)c(OC)c1 | – | – | – | · | ? | ?
CC(=O)c1ccc(N2CCN(C(=O)CCCn3c(=O)[nH]c4ccc(Br)cc4c3=O)CC2)cc1 | ? | – | – | – | 13µM | 15µM

Screening data deposited in PubChem by National Center for Advancing Translational Sciences (NCATS).
